Source: PubChem BioAssay (NCI)
The panel holds about 83,000 compounds, 20% with a hit somewhere; the sample as a whole holds those more often.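 96-well plates, one dose, 48 hours. Percent growth reported; active if below 10.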 Values without a mark were called inactive. Activity calls are given as the source filed them.

What follows are compounds tested on T-47D breast (assay: NCI-60 one-dose screen, 48 h (100 = growth as untreated, 0 = no growth, -100 = all killed)). Details: 10 µM unless noted.

**Q.** How did the growth turn out when CC1Cc2cc(F)ccc2-n2cccc21 (stereo not given) was run?
**A.** 102%

**Q.** With Cc1c(O)c(N=Nc2ccc(C(=O)O)c(O)c2)c2ccccc2c1O as the compound, how does the growth read?
**A.** 112%

**Q.** How did the growth turn out when COc1ccc(-c2nc(Nc3nc4ccccc4[nH]3)nc(N)c2C#N)cc1 was run?
**A.** 97.1%

**Q.** With CC(C)(C)c1ccc([I+]c2ccc(C(C)(C)C)cc2)cc1 as the compound, how does the growth read?
**A.** 11.3%

**Q.** How did the growth turn out when C=CN(C)S(C)(=O)=O was run?
**A.** 16.8%

**Q.** How did the growth turn out when CCOC(=O)C1CCCN1C(=O)C1(NC(C)=O)CCCC1 (stereo not given) was run?
**A.** 100%

**Q.** With COc1cc(OC)c(NC(=O)n2ncc3cc(Nc4ncnc5ccccc45)ccc32)cc1Cl as the compound, how does the growth read?
**A.** 97.3%

**Q.** Cc1ccc([C@@H]2C[C@H](O)Cc3ccccc3N2)s1 was tested. Which growth did it give?
**A.** 99.1%

**Q.** Which growth does the source give for CCCCCCCCCCC1OC(C)CC(C)O1 (stereo not given) here?
**A.** 88.7%

**Q.** CCc1c(C)c2ccc(OCC(=O)N=Nc3c(O)[nH]c4ccccc34)c(C)c2oc1=O was tested. Which growth did it give?
**A.** -53.3% (active)

**Q.** Which growth does the source give for COc1ccccc1Cn1cc2c(c1)-c1oncc1CC2 here?
**A.** 52%

**Q.** How did the growth turn out when CC[C@H](Nc1ncnc2nc[nH]c12)c1nc2cccc(NCc3ccc(C(=O)NO)nc3)c2c(=O)n1-c1ccccc1 was run?
**A.** 6.8% (active)

**Q.** COc1ccc(CNCCCN2C(=O)c3ccc4c5c(ccc(c35)C2=O)C(=O)N(CCCNCc2ccc(OC)c(OC)c2OC)C4=O)c(OC)c1OC was tested. Which growth did it give?
**A.** -40.1% (active)

**Q.** O=C(N/N=C/c1coc2ccccc2c1=O)c1cc2oc(-c3ccccc3)cc2[nH]1 was tested. Which growth did it give?
**A.** 84.7%

**Q.** Which growth does the source give for CCOC(=O)c1cc(C(=O)c2ccc(Br)cc2)n2cc(C)cc(C)c12 here?
**A.** 80.3%

**Q.** Which growth does the source give for O=C(/C=C1\C(=O)N(Cc2ccccc2)c2ccccc21)c1ccc(OCCN2CCCCC2)cc1 here?
**A.** -56.3% (active)

**Q.** With Cc1nnc(/N=C2\NC(=O)/C(=C/C=C/c3ccccc3)S2)s1 as the compound, how does the growth read?
**A.** 53.8%

**Q.** O=c1oc2ccc3ccccc3c2cc1-c1ccnc2[nH]c(=S)[nH]c(=O)c12 was tested. Which growth did it give?
**A.** 103%

**Q.** Which growth does the source give for Cn1cnc2nc[nH]c2c1=S here?
**A.** 96%

**Q.** COc1ccc(Cn2cc3c(c2-c2ccc(O)cc2)CCc2cnoc2-3)cc1 was tested. Which growth did it give?
**A.** 50%

**Q.** CC(Br)c1nc2ccccc2cc1C(N)=O (stereo not given) was tested. Which growth did it give?
**A.** 95.7%

**Q.** How did the growth turn out when c1cc(C2CCCCC2)ccc1OCCCCCCN1CCNCC1 was run?
**A.** 22.8%

**Q.** For CC(O)CN(CC(C)O)N(CC(C)O)CC(C)O (stereo not given), which growth is on record?
**A.** 105%

**Q.** COc1ccc2nc3cc(Cl)ccc3c(NCCCNC(C)=O)c2c1 was tested. Which growth did it give?
**A.** 38.1%

**Q.** How did the growth turn out when O=C1N/C(=N\c2nnc(-c3ccc(O)cc3)s2)S/C1=C\c1ccccc1O was run?
**A.** 97.9%

**Q.** For CCCCCc1ccnc(CC(=O)c2ccc(OC)cc2)c1, which growth is on record?
**A.** 82.3%

**Q.** For NC(=O)CC(NC(=O)COc1ccc(Cl)cc1Cl)C(=O)O (stereo not given), which growth is on record?
**A.** 109%

**Q.** With COc1cc2ncnc(Nc3ccc4c(cnn4C(=O)Nc4ccccc4)c3)c2cc1OC as the compound, how does the growth read?
**A.** 77.7%

**Q.** How did the growth turn out when CCC(C)(CC)c1ccc(O)c(C)c1 was run?
**A.** 101%

**Q.** Which growth does the source give for CC(O)C(N)=O (stereo not given) here?
**A.** 94.7%

**Q.** For CCCCCCCCC1OC1CCCCCCCC(=O)O (stereo not given), which growth is on record?
**A.** 99%

**Q.** For CC(=O)NCCN, which growth is on record?
**A.** 97.5%

**Q.** Which growth does the source give for COc1cc(NC(C)CCCN)c2nc(C)ccc2c1OC (stereo not given) here?
**A.** 90.5%

**Q.** O=C1/C(=C\c2cn(-c3nc(N4CCOCC4)nc(N4CCOCC4)n3)c3ccccc23)c2ccccc2N1c1c(Cl)cccc1Cl was tested. Which growth did it give?
**A.** 45.5%

**Q.** Which growth does the source give for Cc1cc2c(-c3nc4ccccc4n3C)c(O)c(O)cc2c(O)c1-c1c(C)cc2c(-c3nc4ccccc4n3C)c(O)c(O)cc2c1O here?
**A.** 19.3%

**Q.** O=C(CN1CCN(c2cccc(Cl)c2)CC1)N1CCN(c2nnc(-c3ccc(Cl)cc3)c(-c3ccc(Cl)cc3)n2)CC1 was tested. Which growth did it give?
**A.** 50.1%

**Q.** How did the growth turn out when CCCC(=O)NNc1[nH]c(-c2cc(OC)c(OC)c(OC)c2)cc1C(=O)OCC was run?
**A.** 82.1%

**Q.** With CSCc1ncc(-c2ccc(C(F)(F)F)cc2)c(NC2CCCCCC2)n1 as the compound, how does the growth read?
**A.** 53.5% [25 µM]

**Q.** Which growth does the source give for CCOC1=C(Cl)C(=O)C(OCC)=C(Cl)C1=O here?
**A.** 93.5%

**Q.** CC(=O)c1nn(-c2ccc(C)cc2)cc1C(=O)c1cc2c(ccc3ccccc32)oc1=O was tested. Which growth did it give?
**A.** 75.2%

Each compound was assayed on BT-549 breast in the same assay as above. Details: 10 µM unless noted.

**Q.** CC1Cc2cc(F)ccc2-n2cccc21 (stereo not given) was tested. Which growth did it give?
**A.** 111%

**Q.** For Cc1c(O)c(N=Nc2ccc(C(=O)O)c(O)c2)c2ccccc2c1O, which growth is on record?
**A.** 89.3%

**Q.** Which growth does the source give for COc1ccc(-c2nc(Nc3nc4ccccc4[nH]3)nc(N)c2C#N)cc1 here?
**A.** 86.4%

**Q.** With CC(C)(C)c1ccc([I+]c2ccc(C(C)(C)C)cc2)cc1 as the compound, how does the growth read?
**A.** -5.08% (active)

**Q.** C=CN(C)S(C)(=O)=O was tested. Which growth did it give?
**A.** 46.8%

**Q.** For CCOC(=O)C1CCCN1C(=O)C1(NC(C)=O)CCCC1 (stereo not given), which growth is on record?
**A.** 95.5%

**Q.** Which growth does the source give for COc1cc(OC)c(NC(=O)n2ncc3cc(Nc4ncnc5ccccc45)ccc32)cc1Cl here?
**A.** 78.1%

**Q.** Cc1ccc([C@@H]2C[C@H](O)Cc3ccccc3N2)s1 was tested. Which growth did it give?
**A.** 110%

**Q.** Which growth does the source give for CCCCCCCCCCC1OC(C)CC(C)O1 (stereo not given) here?
**A.** 101%

**Q.** CCc1c(C)c2ccc(OCC(=O)N=Nc3c(O)[nH]c4ccccc34)c(C)c2oc1=O was tested. Which growth did it give?
**A.** 11.3%

**Q.** Which growth does the source give for COc1ccccc1Cn1cc2c(c1)-c1oncc1CC2 here?
**A.** 67.4%

**Q.** For CC[C@H](Nc1ncnc2nc[nH]c12)c1nc2cccc(NCc3ccc(C(=O)NO)nc3)c2c(=O)n1-c1ccccc1, which growth is on record?
**A.** 13.3%

**Q.** For COc1ccc(CNCCCN2C(=O)c3ccc4c5c(ccc(c35)C2=O)C(=O)N(CCCNCc2ccc(OC)c(OC)c2OC)C4=O)c(OC)c1OC, which growth is on record?
**A.** -90.5% (active)

**Q.** With O=C(N/N=C/c1coc2ccccc2c1=O)c1cc2oc(-c3ccccc3)cc2[nH]1 as the compound, how does the growth read?
**A.** 77.2%

**Q.** How did the growth turn out when CCOC(=O)c1cc(C(=O)c2ccc(Br)cc2)n2cc(C)cc(C)c12 was run?
**A.** 79%

**Q.** How did the growth turn out when O=C(/C=C1\C(=O)N(Cc2ccccc2)c2ccccc21)c1ccc(OCCN2CCCCC2)cc1 was run?
**A.** 80.4%

**Q.** Cc1nnc(/N=C2\NC(=O)/C(=C/C=C/c3ccccc3)S2)s1 was tested. Which growth did it give?
**A.** 52.2%

**Q.** O=c1oc2ccc3ccccc3c2cc1-c1ccnc2[nH]c(=S)[nH]c(=O)c12 was tested. Which growth did it give?
**A.** 101%

**Q.** With Cn1cnc2nc[nH]c2c1=S as the compound, how does the growth read?
**A.** 98.6%

**Q.** How did the growth turn out when COc1ccc(Cn2cc3c(c2-c2ccc(O)cc2)CCc2cnoc2-3)cc1 was run?
**A.** 44.4%

**Q.** CC(Br)c1nc2ccccc2cc1C(N)=O (stereo not given) was tested. Which growth did it give?
**A.** 112%

**Q.** c1cc(C2CCCCC2)ccc1OCCCCCCN1CCNCC1 was tested. Which growth did it give?
**A.** 83%

**Q.** For CC(O)CN(CC(C)O)N(CC(C)O)CC(C)O (stereo not given), which growth is on record?
**A.** 94.9%

**Q.** With COc1ccc2nc3cc(Cl)ccc3c(NCCCNC(C)=O)c2c1 as the compound, how does the growth read?
**A.** 88.7%

**Q.** How did the growth turn out when O=C1N/C(=N\c2nnc(-c3ccc(O)cc3)s2)S/C1=C\c1ccccc1O was run?
**A.** 97%

**Q.** Which growth does the source give for CCCCCc1ccnc(CC(=O)c2ccc(OC)cc2)c1 here?
**A.** 93.8%

**Q.** Which growth does the source give for NC(=O)CC(NC(=O)COc1ccc(Cl)cc1Cl)C(=O)O (stereo not given) here?
**A.** 108%

**Q.** For COc1cc2ncnc(Nc3ccc4c(cnn4C(=O)Nc4ccccc4)c3)c2cc1OC, which growth is on record?
**A.** 83.4%

**Q.** CCC(C)(CC)c1ccc(O)c(C)c1 was tested. Which growth did it give?
**A.** 98.9%

**Q.** For CC(O)C(N)=O (stereo not given), which growth is on record?
**A.** 102%

**Q.** How did the growth turn out when CCCCCCCCC1OC1CCCCCCCC(=O)O (stereo not given) was run?
**A.** 128%

**Q.** With CC(=O)NCCN as the compound, how does the growth read?
**A.** 102%

**Q.** With COc1cc(NC(C)CCCN)c2nc(C)ccc2c1OC (stereo not given) as the compound, how does the growth read?
**A.** 103%

**Q.** For O=C1/C(=C\c2cn(-c3nc(N4CCOCC4)nc(N4CCOCC4)n3)c3ccccc23)c2ccccc2N1c1c(Cl)cccc1Cl, which growth is on record?
**A.** 39.1%

**Q.** Cc1cc2c(-c3nc4ccccc4n3C)c(O)c(O)cc2c(O)c1-c1c(C)cc2c(-c3nc4ccccc4n3C)c(O)c(O)cc2c1O was tested. Which growth did it give?
**A.** 20%

**Q.** For O=C(CN1CCN(c2cccc(Cl)c2)CC1)N1CCN(c2nnc(-c3ccc(Cl)cc3)c(-c3ccc(Cl)cc3)n2)CC1, which growth is on record?
**A.** 87.8%

**Q.** With CCCC(=O)NNc1[nH]c(-c2cc(OC)c(OC)c(OC)c2)cc1C(=O)OCC as the compound, how does the growth read?
**A.** 100%

**Q.** CSCc1ncc(-c2ccc(C(F)(F)F)cc2)c(NC2CCCCCC2)n1 was tested. Which growth did it give?
**A.** 82.1% [25 µM]

**Q.** With CCOC1=C(Cl)C(=O)C(OCC)=C(Cl)C1=O as the compound, how does the growth read?
**A.** 114%

**Q.** Which growth does the source give for CC(=O)c1nn(-c2ccc(C)cc2)cc1C(=O)c1cc2c(ccc3ccccc32)oc1=O here?
**A.** 85.5%
